# “And” between values parts separate entries of the source, which are not always exact repeats. Equal entries are not always repeated. For part of these data: Measured potencies and affinities stand elsewhere. Some structures have more than one record in an assay (separate samples or runs), and their calls can disagree. The source made the active and inactive calls.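 Rule for the calls, unless noted: active = compounds whose cell count with miR-34 switched on is under 0.7 times the count with it off; inactive = the rest.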
# Legend:
# [1] = liver-stage malaria parasite growth inhibition, primary screen, cell-based, HepG2, luciferase luminescence, HepG2 viability (AID 624349; in the data active = parasite load remaining mostly below about 12%, no sharp cut-off; inactive = mostly above about 10%;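 note: 100% = mean of DMSO negative control wells on the same plate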); details: P. berghei liver stage in HepG2, luciferase luminescence, concentration not given here; parasite load remaining: stronger effect = lower value; viability: measured here: HepG2 viability without parasites
# [2] = sensitizers of A549 cells to miR-34 induction, primary screen, imaging, A549 dox-inducible miR-34, nuclei and caspase counts (AID 1347080); details: A549 miR-34 inducible, Hoechst nuclei count, 48 h
# [3] = modifiers of HSF1 nuclear foci, imaging, Selleck Cancer Library (AID 1347162; in the data active = plate-normalised HSF1 focus index below about 0.46); details: human cells, at 10 µM; SSMD: measured here: HSF1 foci SSMD mean; cell count: measured here: cell number; plate-normalised HSF1 focus index: stronger effect = lower value
# [4] = survival rescue of mitochondrial mutant cells in low glucose, primary screen, MELAS cybrids, Rieske KO mouse fibroblasts, CellTiter-Glo (AID 1508586;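 active = mean z-score across replicates of 1.96 or higher in either the MELAS or the Rieske mutant cell line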;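 note: z relative to plate mean and SD of compound and empty wells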)
# [5] = viability rescue of complex I mutant cybrids, primary screen, cell-based, galactose medium, ATP luminescence (AID 1645843;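 active = z-score of at least 1.8 in each of two replicates, scored against plate mean and spread of sample wells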;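 note: positive z means more ATP and so rescue of galactose-driven cybrid death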); details: complex I mutant cybrid cells, 72 h, stronger effect = higher value
# [6] = circadian clock period modulators, cell-based, LOPAC library, luminescence reporter (AID 2774; call rule not given here;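 note: values are relative to mean of DMSO wells on each plate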); details: circadian reporter cells, at 7 µM, actives lie on both sides
# [7] = test system: Hepatitis C virus NS3 helicase; test: HCV NS3 helicase inhibitors, primary screen, biochemical, fluorescence polarization, LOPAC1280 library (AID 687035; in the data active = inhibition above about 37%); details: Purified HCV NS3 helicase, Cy5-dT15 ssDNA binding fluorescence polarization; stronger effect = higher value; concentration not given here
# [8] = Cy5 fluorescence quenching or enhancement artefacts, artefact control for HCV NS3 helicase inhibitor project, biochemical, LOPAC1280 (AID 687037; call rule not given here); details: Cy5-DNA-NS3h complex fluorescence interference counterscreen
# [9] = phospholipid biosynthesis inhibitors in animal cells, primary screen, cell-based, LOPAC library, screen 4 (AID 1347384; call rule not given here); details: phospholipid biosynthesis inhibition screen, at 10 µM
# [10] = molecular target: Mitogen-activated protein kinase 7 (Homo sapiens) (UniProt Q13164); test: ERK5 transactivation activators in reporter cells, primary screen, cell-based, HTS (AID 1508626;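 active = luciferase signal above three times the same-plate solvent-only control wells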;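 note: luciferase driven by Gal4-ERK5 fusion binding five Gal4 sites before minimal TATA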); details: HeLa Gal4-ERK5 transactivation, 18 h, at 5 µM, stronger effect = higher value
# Chain of Mitogen-activated protein kinase 7 (Homo sapiens) (Q13164 whole entry, looked up, the tested form may be a part): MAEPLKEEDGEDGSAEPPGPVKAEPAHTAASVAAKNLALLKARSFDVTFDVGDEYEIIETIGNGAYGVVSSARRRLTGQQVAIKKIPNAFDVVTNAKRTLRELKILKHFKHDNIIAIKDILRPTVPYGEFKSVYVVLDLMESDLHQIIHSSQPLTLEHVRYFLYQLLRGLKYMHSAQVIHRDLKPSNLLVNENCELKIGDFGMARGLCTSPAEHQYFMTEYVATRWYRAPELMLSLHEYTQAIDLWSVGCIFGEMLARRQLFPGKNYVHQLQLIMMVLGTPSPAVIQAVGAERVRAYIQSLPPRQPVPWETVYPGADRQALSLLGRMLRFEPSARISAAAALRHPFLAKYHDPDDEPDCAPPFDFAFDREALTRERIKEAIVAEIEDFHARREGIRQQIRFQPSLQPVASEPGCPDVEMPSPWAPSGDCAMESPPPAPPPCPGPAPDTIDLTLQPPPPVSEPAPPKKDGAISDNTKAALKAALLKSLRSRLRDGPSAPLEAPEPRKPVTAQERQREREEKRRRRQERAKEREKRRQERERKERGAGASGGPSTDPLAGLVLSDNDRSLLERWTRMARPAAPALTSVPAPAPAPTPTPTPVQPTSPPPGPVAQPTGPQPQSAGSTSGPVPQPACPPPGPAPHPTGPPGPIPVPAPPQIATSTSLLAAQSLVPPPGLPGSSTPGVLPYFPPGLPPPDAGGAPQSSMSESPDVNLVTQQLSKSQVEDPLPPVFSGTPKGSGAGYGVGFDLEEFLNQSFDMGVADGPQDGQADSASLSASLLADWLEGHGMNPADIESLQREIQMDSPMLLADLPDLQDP
# [11] = hESC survival regulators, cell-based (AID 493140; call rule not given here;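 note: cells exposed to compounds for four days before counting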); details: human embryonic stem cell survival screen; stronger effect = higher value
# [12] = polyglutamine-triggered caspase-3 activation inhibitors, cell-based (AID 1583); details: polyglutamine-induced caspase-3 activation, cell assay; stronger effect = higher value;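 tested at 10 µM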
# [13] = suppressors of polyQ aggregation in yeast, 75Q-TubU reporter (AID 1593); details: Yeast 75Q polyglutamine aggregation reporter
# [14] = rescue of polyQ-huntingtin neuronal dysfunction in worms, whole organism, C. elegans mechanosensory neurons, N-terminal huntingtin (AID 1599); details: touch response, stronger effect = higher value
# [15] = inhibitors of mitochondrial cytochrome c release, biochemical, purified mitochondria (AID 1603); details: stronger effect = lower value;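 note: mouse liver mitochondria challenged with calcium chloride; signal normalized to the plate average as 100%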
# [16] = inhibitors of polyQ protein aggregation (AID 1604); details: polyglutamine-induced protein aggregation inhibition assay; stronger effect = higher value; tested at 2.5 µM
# [17] = enhancers of glutamate uptake in motor neurons, MN-1 cell line (AID 1612); details: MN-1 motor neuron cells, stronger effect = higher value;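 note: tested at 1 µM final; 0% = mean of DMSO vehicle wells on each plate; positive means more glutamate uptake than control and negative means less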
# [18] = reducers of polyQ inclusions in PC12 cells, cell-based, NGF-treated PC12, GFPQ80 (AID 1614); details: PC12 NGF-treated GFP-polyQ80 inclusion reduction;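 note: lower means fewer inclusions and 0 means no inclusions at all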
# [19] = suppressors of polyglutamine aggregation in yeast, 75Q-TubH (AID 1616); details: S. cerevisiae 75Q-TubH polyglutamine aggregation suppression; stronger effect = higher value
# [20] = stronger effect = lower value, cell number ratio, induced over uninduced
# [21] = measured here: relative caspase fold change +Dox/-Dox
# [22] = measured here: total cells with miR-34 induction, stronger effect = lower value
# [23] = measured here: total cells without miR-34 induction
# [24] = MELAS cybrid survival, CellTiter-Glo 48 h, stronger effect = higher value
# [25] = Rieske KO mouse fibroblast survival, CellTiter-Glo 72 h
smiles,measurement,setting,value
CO[C@H]1C[C@@H]2CC[C@@H](C)[C@@](O)(O2)C(=O)C(=O)N2CCCC[C@H]2C(=O)O[C@H]([C@H](C)C[C@@H]2CC[C@@H](O)[C@H](OC)C2)CC(=O)[C@H](C)/C=C(\C)[C@@H](O)[C@@H](OC)C(=O)[C@H](C)C[C@H](C)/C=C/C=C/C=C/1C,parasite load remaining,[1],55.9% (inactive)
same,viability,[1],106%
same,fold change,[2]; [20],0.856 (inactive) and 0.953 (inactive)
same,fold change,[2]; [21],1.35 and 1.11
same,cell count,[2]; [22],3240 and 7080
same,cell count,[2]; [23],3790 and 7430
same,SSMD,[3],1.27
same,cell count,[3],7610
same,plate-normalised HSF1 focus index,[3],1.08 (inactive)
same,z-score,[4]; [24],-0.0487 (inactive)
same,z-score,[4]; [25],0.674
same,z-score,[5],2.58 (active)
COc1cc(CNC(=O)CCCCCCC(C)C)ccc1O,period change,[6],0.135 h (inactive)
same,inhibition,[7],-5% (inactive)
same,fluorescence ratio (interference),[8],1 (inactive)
same,fold change,[2]; [20],1.08 (inactive) and 1.04 (inactive)
same,fold change,[2]; [21],0.866 and 1.07
same,cell count,[2]; [22],10600 and 5720
same,cell count,[2]; [23],9840 and 5480
same,outcome,[9],inactive
same,z-score,[5],-0.085 (inactive)
Cc1nn(-c2ccccc2)c(C)c1C=NN1CCN(Cc2ccccc2)CC1,inhibition,[7],-4% (inactive)
same,fluorescence ratio (interference),[8],1 (inactive)
same,fold change,[2]; [20],0.991 (inactive) and 0.89 (inactive)
same,fold change,[2]; [21],1.98 and 0.283
same,cell count,[2]; [22],8530 and 7580
same,cell count,[2]; [23],8610 and 8510
same,outcome,[9],inactive
same,z-score,[4]; [24],1.46 (inactive)
same,z-score,[4]; [25],-0.978
same,z-score,[5],-0.13 (inactive)
N[C@@H](Cn1ccc(=O)c(O)c1)C(=O)O,parasite load remaining,[1],61.9% (inactive)
same,viability,[1],117%
same,inhibition,[7],-3% (inactive)
same,fluorescence ratio (interference),[8],1 (inactive)
same,fold change,[2]; [20],1.03 (inactive) and 0.872 (inactive)
same,fold change,[2]; [21],1.54 and 1.46
same,cell count,[2]; [22],10200 and 9120
same,cell count,[2]; [23],9910 and 10400
same,outcome,[9],inactive
same,luciferase signal,[10],68 AU (inactive)
same,z-score,[5],0.455 (inactive)
CCCCC[C@H](O)/C=C/[C@@H]1[C@@H](C/C=C\CCCC(=O)O)[C@@H](O)C[C@H]1O,survival,[11],95.3 (inactive)
same,parasite load remaining,[1],32.1% (inactive)
same,viability,[1],102%
same,z-score,[4]; [24],-0.59 (inactive)
same,z-score,[4]; [25],-0.344
same,z-score,[5],0.625 (inactive)
CCC1(c2ccccc2)NC(=O)N(C)C1=O (centres undefined),inhibition,[12],6.58%
same,score,[13],1.42
same,rescue above control,[14],11.8
same,cytochrome c release ratio,[15],0.46
same,inhibition of aggregation,[16],79.3%
same,glutamate uptake change,[17],-9.05%
same,inclusion score,[18],2
same,aggregation suppression score,[19],1.34
same,survival,[11],9.5 (inactive)
same,parasite load remaining,[1],75.3% (inactive) and 65.4% (inactive)
same,viability,[1],74.4% and 110%
same,fold change,[2]; [20],0.978 (inactive) and 0.889 (inactive)
same,fold change,[2]; [21],0.677 and 1.53
same,cell count,[2]; [22],9090 and 9500
same,cell count,[2]; [23],9300 and 10700
same,z-score,[4]; [24],0.04 (inactive) and 0.144 (inactive)
same,z-score,[4]; [25],0.0806 and -0.391
same,z-score,[5],0.64 (inactive)
CC1c2cccc(O)c2C(O)=C2C(=O)[C@]3(O)C(O)=C(C(N)=O)C(=O)C(N(C)C)[C@@H]3C(O)[C@@H]21 (some centres undefined),fold change,[2]; [20],0.722 (inactive) and 0.743 (inactive) and 0.957 (inactive)
same,fold change,[2]; [21],1.04 and 0.719 and 0.385
same,cell count,[2]; [22],5360 and 5020 and 8780
same,cell count,[2]; [23],7420 and 6760 and 9180
same,z-score,[4]; [24],4.12 (active) and 3.16 (active) and -0.469 (inactive)
same,z-score,[4]; [25],5.71 and 4.93 and -0.551
CN(C)S(=O)(=O)c1ccc2c(c1)/C(=C/c1cc3c([nH]1)CCCC3)C(=O)N2,period change,[6],-0.01 h (inactive)
same,parasite load remaining,[1],43.1% (inactive)
same,viability,[1],152%
same,inhibition,[7],-2% (inactive)
same,fluorescence ratio (interference),[8],1 (inactive)
same,fold change,[2]; [20],0.998 (inactive) and 0.964 (inactive)
same,fold change,[2]; [21],1 and 1.24
same,cell count,[2]; [22],3800 and 4420
same,cell count,[2]; [23],3810 and 4590
same,outcome,[9],active
same,z-score,[5],1 (inactive)
CCCNC1CCc2nc(N)sc2C1 (centres undefined),fold change,[2]; [20],0.968 (inactive) and 0.933 (inactive) and 0.946 (inactive)
same,fold change,[2]; [21],2.07 and 1.64 and 3.69
same,cell count,[2]; [22],9570 and 9980 and 9760
same,cell count,[2]; [23],9890 and 10700 and 10300
same,z-score,[4]; [24],-0.192 (inactive)
same,z-score,[4]; [25],0.744
same,z-score,[5],1.44 (inactive) and 0.095 (inactive)
CCCCCC(O)CCCC(=O)O (centres undefined),period change,[6],-0.17 h (inactive)
same,inhibition,[7],-4% (inactive)
same,fluorescence ratio (interference),[8],1 (inactive)
same,fold change,[2]; [20],0.96 (inactive) and 0.942 (inactive)
same,fold change,[2]; [21],0.791 and 1.2
same,cell count,[2]; [22],9800 and 6140
same,cell count,[2]; [23],10200 and 6510
same,outcome,[9],inactive
same,z-score,[5],0.165 (inactive)

# — PubChem BioAssay
